Reference: the supplement of paper PMC6555819

These sequences were tested on VDR:RXRa (NR concentration 270 nM, RXRa partner concentration 90 nM) (assay: PBM binding z-score (relative to random genomic background probes); higher = stronger binding; sequences stand for … in GC…GCGATTGACAGCGTAGAATGAAGG).
Outline: (§1)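 Binding z-scores were set against random background probes. The data came from custom Agilent 4×180K protein-binding microarrays carrying double-stranded probes with 34-nt variable regions, incubated 1 h with ligand-free nuclear receptor dimers. Partner-specific antibodies detected binding, and scanned fluorescence was regression-normalized.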

Row | Sequence | PBM binding z-score
1 | ATACCAAGGTGATAGTGAGGTCGTTGATACTAAC | 3.69
2 | ATCTCTAGGTACGACTCAGTTCAGTGAAGAACGC | 1.28
3 | TCAGACAGGTGAAGGTAATTCAGGTACGCAGTCG | 1.1
4 | ATATGTAGGTTACATCCGGGTCATACAGGCTATG | 4.02
5 | GCTAGTTGGTCAGGAAAAGGTCACACACCGGTCG | 3.66
6 | TCGAGTAGGCTAGTCGGGGCATTCAGCCAACATA | -0.402
7 | ACTCGGAGGACAAAGTTCAGAGCTACGCCAGTGA | 1.95
8 | ACTAGTTGGTCAGCTGAGGTTACACACAATTCGG | 1.59
9 | TCATGTAGATCAAGCAGGTTAAGAAAGCCTGAGT | 0.938
10 | CCTACTGGGCCATCAGGTCAGTGATATCAACGTT | 0.21
11 | ATCTCTAGGTAACGTTCAGTGAAAGATCGATAGA | 0.101
12 | TCTAGCAGGCCAGAGGGTCACTCAGGAGGTACGG | 1.56
13 | ATCGAAAGGTCGAGGTGACTATAGAGAAAGGGAA | 2.55
14 | TCTATGAGTTGAAGGGCAACCGACGAGTCCGTTT | 0.953
15 | CCTACTGGGCCATTCGGAGGTCATTGATCATATG | 3.03
16 | CGAACTAGGCCATCCAGGACAGTGAATACATTGA | 0.0871
17 | ATCTCTAGCTAAAGATAGTTCAGTGAATGCAAAT | 0.182
18 | TGAAAGAGGTTATAAGATCAGGGAACGTTGCAAA | 0.894
19 | CCTACTGGGCCTTTCAGAGGTCATTGATCATATG | 3.36
20 | GGAACGAGGGCAAGTTGATAACAGAGTTTGATGG | 0.906

Row | Sequence | PBM binding z-score
21 | TCAGACAGGCGAAGGTAACTCAGGTACGCAGTCG | 0.498
22 | TCATATAGGTAAAAGCTGAAAGTCGGTGTGGTAA | 0.748
23 | CCGACTGGGGCAAAGGCTACCATACTCAGTACGA | -0.358
24 | CGTCCAAAGTCATAGGAGGTCAGTGAAGACAGAT | 3.12
25 | TCTCGGAGGACACGGAGGTCAGAGCTTTCCAGAG | 3.39
26 | TCTCGGACGACACGAAAGGTCAGAGCTCGACATC | 2.96
27 | TCTTGTAGATCAAGCAGGTTCAGAAAGCCTGAGT | 1.93
28 | ACTGACGGGTCAACGAGGTTATAGCACGCGTATA | 7.41
29 | TCGATTAGGTTAGGGGCATTCAGAATGGCGTCGA | 0.781
30 | TCGAGTAGGTTAGCAATGGGGCATTCAGCTTTCT | -0.142
31 | AATACAGGGTCAGTAGGCCAGAGTAGGTACGAAT | 2.65
32 | ATCGAAAGCTCGACGAGGTGAGTATACACCGTTT | -0.25
33 | TAGCCTAGGTGATGCGGGCCAGTATAGTGTCGGC | -0.796
34 | CTCGAAAGGTCGGTTGAGATGAGTATACGGATAA | 0.961
35 | CCTAGTTGGTCCAGGTCACACACGCTATAGGTAC | 2.54
36 | CCTATTAGTTGACCATAATGGCAACCGAAGCTCG | 0.509
37 | TGAATGAGGTTATCAGATCAGGGAACGTTGCAAA | 1.04
38 | TCTATTAGTTGATTAGGGCTACCGAAACAGCGGA | 0.473
39 | AGACCAAGGTGATCGTGAGGTCGTTGATACTAAC | 3.12
40 | GCTAGCAGGCCATTTGGATCACTCAATGACGGGC | -0.73

The sequences below were run on VDR homodimer (NR concentration 270 nM) in the same assay as above.
Outline: as §1

Row | Sequence | PBM binding z-score
41 | ATACCAAGGTGATAGTGAGGTCGTTGATACTAAC | 3.15
42 | ATCTCTAGGTACGACTCAGTTCAGTGAAGAACGC | 2.02
43 | TCAGACAGGTGAAGGTAATTCAGGTACGCAGTCG | 0.38
44 | ATATGTAGGTTACATCCGGGTCATACAGGCTATG | 2.26
45 | GCTAGTTGGTCAGGAAAAGGTCACACACCGGTCG | 1.68
46 | TCGAGTAGGCTAGTCGGGGCATTCAGCCAACATA | -0.582
47 | ACTCGGAGGACAAAGTTCAGAGCTACGCCAGTGA | 2.54
48 | ACTAGTTGGTCAGCTGAGGTTACACACAATTCGG | 1.01
49 | TCATGTAGATCAAGCAGGTTAAGAAAGCCTGAGT | 0.0758
50 | CCTACTGGGCCATCAGGTCAGTGATATCAACGTT | 0.319
51 | ATCTCTAGGTAACGTTCAGTGAAAGATCGATAGA | -0.197
52 | TCTAGCAGGCCAGAGGGTCACTCAGGAGGTACGG | 0.271
53 | ATCGAAAGGTCGAGGTGACTATAGAGAAAGGGAA | 0.269
54 | TCTATGAGTTGAAGGGCAACCGACGAGTCCGTTT | 1.57
55 | CCTACTGGGCCATTCGGAGGTCATTGATCATATG | 3.03
56 | CGAACTAGGCCATCCAGGACAGTGAATACATTGA | 0.275
57 | ATCTCTAGCTAAAGATAGTTCAGTGAATGCAAAT | 0.516
58 | TGAAAGAGGTTATAAGATCAGGGAACGTTGCAAA | -0.105
59 | CCTACTGGGCCTTTCAGAGGTCATTGATCATATG | 2.8
60 | GGAACGAGGGCAAGTTGATAACAGAGTTTGATGG | 1.74

Row | Sequence | PBM binding z-score
61 | TCAGACAGGCGAAGGTAACTCAGGTACGCAGTCG | -0.35
62 | TCATATAGGTAAAAGCTGAAAGTCGGTGTGGTAA | -0.102
63 | CCGACTGGGGCAAAGGCTACCATACTCAGTACGA | -0.299
64 | CGTCCAAAGTCATAGGAGGTCAGTGAAGACAGAT | 1.55
65 | TCTCGGAGGACACGGAGGTCAGAGCTTTCCAGAG | 2
66 | TCTCGGACGACACGAAAGGTCAGAGCTCGACATC | 0.805
67 | TCTTGTAGATCAAGCAGGTTCAGAAAGCCTGAGT | 2.13
68 | ACTGACGGGTCAACGAGGTTATAGCACGCGTATA | 3.7
69 | TCGATTAGGTTAGGGGCATTCAGAATGGCGTCGA | 1.08
70 | TCGAGTAGGTTAGCAATGGGGCATTCAGCTTTCT | -0.45
71 | AATACAGGGTCAGTAGGCCAGAGTAGGTACGAAT | 1.72
72 | ATCGAAAGCTCGACGAGGTGAGTATACACCGTTT | -0.291
73 | TAGCCTAGGTGATGCGGGCCAGTATAGTGTCGGC | -1.22
74 | CTCGAAAGGTCGGTTGAGATGAGTATACGGATAA | 0.738
75 | CCTAGTTGGTCCAGGTCACACACGCTATAGGTAC | 2.54
76 | CCTATTAGTTGACCATAATGGCAACCGAAGCTCG | 1.12
77 | TGAATGAGGTTATCAGATCAGGGAACGTTGCAAA | 0.273
78 | TCTATTAGTTGATTAGGGCTACCGAAACAGCGGA | 0.356
79 | AGACCAAGGTGATCGTGAGGTCGTTGATACTAAC | 2.56
80 | GCTAGCAGGCCATTTGGATCACTCAATGACGGGC | -0.518
